The full data set covers some 7,900 targets. This sample favours those with a hit. About 0.6% of all pairs of compound and target were hits. A number with no mark means an inactive call.
compound: O=C1NC(=O)C(c2cnc3ccccn23)=C1c1cn2c3c(cc(F)cc13)CN(C(=O)N1CCCCC1)CC2; assay: log2 fold change, soluble protein after heating vs DMSO (PISA); higher = thermal stabilisation; K562 cells, 10 uM, 30 min; active = over 0.2 and 3.5 SD of the protein, either way, in both replicates (recomputed)
Procedure, shortened: (§1)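 Quantification of soluble protein used TMTpro 16plex LC-MS/MS, with channel sums equalised. Samples were the supernatant after 21,000xg for 90 min of pooled aliquots from K562 cells (2×10^6 cells/mL) treated with 10 μM compound for 30 min, heated for 3 min over 48°C-58°C, and extracted in PBS with 0.5% NP-40 at 4°C. Values, from duplicates, describe thermal stability against control samples on a log2 fold-change scale.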

Chain of UniProt Q8N4S0 (Q8N4S0 whole entry, looked up): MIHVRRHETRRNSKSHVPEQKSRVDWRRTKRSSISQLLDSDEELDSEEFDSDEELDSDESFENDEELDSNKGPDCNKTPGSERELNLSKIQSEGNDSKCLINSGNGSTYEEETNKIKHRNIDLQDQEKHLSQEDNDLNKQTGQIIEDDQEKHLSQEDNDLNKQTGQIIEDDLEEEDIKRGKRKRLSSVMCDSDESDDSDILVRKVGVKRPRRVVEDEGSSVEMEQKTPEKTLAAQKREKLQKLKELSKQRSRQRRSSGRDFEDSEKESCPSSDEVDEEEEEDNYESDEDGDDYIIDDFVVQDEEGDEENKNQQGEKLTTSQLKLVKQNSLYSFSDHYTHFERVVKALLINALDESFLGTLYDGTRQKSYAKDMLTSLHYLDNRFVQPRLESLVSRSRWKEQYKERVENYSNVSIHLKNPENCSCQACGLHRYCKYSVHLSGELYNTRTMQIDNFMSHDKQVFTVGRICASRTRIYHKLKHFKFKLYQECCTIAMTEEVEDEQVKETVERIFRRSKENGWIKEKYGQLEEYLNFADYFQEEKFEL
Chain of UniProt Q6ZTR5 (Q6ZTR5 whole entry, looked up): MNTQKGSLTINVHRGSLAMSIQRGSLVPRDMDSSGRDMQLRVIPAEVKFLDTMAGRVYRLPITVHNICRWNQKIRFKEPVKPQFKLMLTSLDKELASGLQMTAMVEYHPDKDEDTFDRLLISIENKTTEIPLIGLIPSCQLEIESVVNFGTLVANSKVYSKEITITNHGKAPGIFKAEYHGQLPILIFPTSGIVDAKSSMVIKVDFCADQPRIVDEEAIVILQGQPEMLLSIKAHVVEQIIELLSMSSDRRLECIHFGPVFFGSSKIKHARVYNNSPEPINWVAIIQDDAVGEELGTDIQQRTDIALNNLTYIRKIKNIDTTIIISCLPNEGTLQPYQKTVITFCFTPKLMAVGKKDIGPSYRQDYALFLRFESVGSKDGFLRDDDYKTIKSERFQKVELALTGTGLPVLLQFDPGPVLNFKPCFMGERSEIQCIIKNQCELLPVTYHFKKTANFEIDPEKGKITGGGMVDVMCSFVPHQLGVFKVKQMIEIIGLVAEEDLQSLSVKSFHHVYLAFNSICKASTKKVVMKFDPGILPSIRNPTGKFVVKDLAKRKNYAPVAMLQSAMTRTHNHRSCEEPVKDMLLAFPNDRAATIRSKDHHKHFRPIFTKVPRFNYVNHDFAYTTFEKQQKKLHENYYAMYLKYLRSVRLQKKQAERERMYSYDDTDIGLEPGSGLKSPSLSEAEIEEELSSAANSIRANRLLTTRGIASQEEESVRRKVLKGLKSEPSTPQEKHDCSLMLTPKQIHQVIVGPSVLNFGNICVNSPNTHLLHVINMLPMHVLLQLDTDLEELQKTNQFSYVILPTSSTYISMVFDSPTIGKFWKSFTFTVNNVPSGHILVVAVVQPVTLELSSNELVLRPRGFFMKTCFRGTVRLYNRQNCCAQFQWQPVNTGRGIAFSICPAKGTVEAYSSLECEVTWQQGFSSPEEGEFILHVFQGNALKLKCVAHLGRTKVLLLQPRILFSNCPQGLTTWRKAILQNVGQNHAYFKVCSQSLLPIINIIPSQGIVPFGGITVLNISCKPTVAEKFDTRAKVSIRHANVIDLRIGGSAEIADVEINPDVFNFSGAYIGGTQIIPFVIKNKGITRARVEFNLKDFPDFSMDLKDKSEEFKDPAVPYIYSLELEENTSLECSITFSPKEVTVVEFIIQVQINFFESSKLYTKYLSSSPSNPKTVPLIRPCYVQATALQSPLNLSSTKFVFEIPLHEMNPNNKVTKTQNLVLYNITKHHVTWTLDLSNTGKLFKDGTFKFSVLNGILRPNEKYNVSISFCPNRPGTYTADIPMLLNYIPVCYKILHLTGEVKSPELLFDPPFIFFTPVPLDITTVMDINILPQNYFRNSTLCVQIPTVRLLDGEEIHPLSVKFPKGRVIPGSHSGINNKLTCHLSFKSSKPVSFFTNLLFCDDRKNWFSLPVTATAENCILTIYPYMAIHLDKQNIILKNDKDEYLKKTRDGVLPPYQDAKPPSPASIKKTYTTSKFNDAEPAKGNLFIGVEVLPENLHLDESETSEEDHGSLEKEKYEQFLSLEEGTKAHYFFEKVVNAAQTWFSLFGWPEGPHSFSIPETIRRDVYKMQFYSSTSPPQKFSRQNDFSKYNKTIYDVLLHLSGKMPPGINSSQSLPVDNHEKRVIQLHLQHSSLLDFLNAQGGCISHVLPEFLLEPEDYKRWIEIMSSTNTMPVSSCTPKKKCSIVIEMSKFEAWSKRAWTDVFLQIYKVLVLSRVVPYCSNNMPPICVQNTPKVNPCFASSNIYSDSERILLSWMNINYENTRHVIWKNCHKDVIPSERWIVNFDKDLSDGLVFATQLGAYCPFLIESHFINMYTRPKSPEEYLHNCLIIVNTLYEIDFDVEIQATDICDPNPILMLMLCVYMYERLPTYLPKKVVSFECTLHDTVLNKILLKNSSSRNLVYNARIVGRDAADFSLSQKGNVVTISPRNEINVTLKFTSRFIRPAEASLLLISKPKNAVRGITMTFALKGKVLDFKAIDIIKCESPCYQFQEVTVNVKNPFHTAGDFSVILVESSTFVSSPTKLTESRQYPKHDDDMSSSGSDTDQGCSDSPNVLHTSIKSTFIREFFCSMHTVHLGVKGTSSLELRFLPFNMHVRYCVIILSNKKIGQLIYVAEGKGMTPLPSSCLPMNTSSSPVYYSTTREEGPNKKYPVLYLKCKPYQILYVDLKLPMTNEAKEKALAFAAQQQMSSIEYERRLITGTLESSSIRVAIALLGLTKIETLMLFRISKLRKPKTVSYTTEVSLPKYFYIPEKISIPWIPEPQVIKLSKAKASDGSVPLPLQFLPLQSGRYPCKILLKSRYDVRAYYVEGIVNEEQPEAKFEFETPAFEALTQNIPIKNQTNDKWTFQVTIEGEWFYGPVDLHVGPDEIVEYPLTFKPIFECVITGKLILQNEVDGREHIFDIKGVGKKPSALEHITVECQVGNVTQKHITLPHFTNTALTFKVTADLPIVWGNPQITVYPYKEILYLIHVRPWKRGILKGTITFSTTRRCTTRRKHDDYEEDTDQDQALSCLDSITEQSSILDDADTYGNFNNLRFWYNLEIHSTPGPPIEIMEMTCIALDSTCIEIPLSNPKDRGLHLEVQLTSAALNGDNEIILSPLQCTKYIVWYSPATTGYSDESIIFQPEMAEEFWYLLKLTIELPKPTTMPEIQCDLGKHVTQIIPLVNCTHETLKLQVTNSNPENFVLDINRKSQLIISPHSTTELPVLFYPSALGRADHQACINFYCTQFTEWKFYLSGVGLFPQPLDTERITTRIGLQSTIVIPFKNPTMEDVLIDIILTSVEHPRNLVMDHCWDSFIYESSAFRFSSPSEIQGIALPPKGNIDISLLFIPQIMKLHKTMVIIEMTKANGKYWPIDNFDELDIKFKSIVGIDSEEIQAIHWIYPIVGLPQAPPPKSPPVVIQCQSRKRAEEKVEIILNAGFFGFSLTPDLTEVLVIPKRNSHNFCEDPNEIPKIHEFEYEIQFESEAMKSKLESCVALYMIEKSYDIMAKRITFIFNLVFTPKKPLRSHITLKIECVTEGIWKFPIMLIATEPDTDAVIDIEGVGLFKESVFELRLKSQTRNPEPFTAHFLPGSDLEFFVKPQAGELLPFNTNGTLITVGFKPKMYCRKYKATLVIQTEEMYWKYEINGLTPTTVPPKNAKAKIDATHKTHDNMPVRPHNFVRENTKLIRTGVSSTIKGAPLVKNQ
Chain of UniProt Q9P0B6 (Q9P0B6 whole entry, looked up): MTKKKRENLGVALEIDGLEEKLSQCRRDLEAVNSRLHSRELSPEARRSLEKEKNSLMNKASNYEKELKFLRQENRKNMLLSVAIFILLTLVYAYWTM
Chain of UniProt Q2TAC2 (Q2TAC2 whole entry, looked up): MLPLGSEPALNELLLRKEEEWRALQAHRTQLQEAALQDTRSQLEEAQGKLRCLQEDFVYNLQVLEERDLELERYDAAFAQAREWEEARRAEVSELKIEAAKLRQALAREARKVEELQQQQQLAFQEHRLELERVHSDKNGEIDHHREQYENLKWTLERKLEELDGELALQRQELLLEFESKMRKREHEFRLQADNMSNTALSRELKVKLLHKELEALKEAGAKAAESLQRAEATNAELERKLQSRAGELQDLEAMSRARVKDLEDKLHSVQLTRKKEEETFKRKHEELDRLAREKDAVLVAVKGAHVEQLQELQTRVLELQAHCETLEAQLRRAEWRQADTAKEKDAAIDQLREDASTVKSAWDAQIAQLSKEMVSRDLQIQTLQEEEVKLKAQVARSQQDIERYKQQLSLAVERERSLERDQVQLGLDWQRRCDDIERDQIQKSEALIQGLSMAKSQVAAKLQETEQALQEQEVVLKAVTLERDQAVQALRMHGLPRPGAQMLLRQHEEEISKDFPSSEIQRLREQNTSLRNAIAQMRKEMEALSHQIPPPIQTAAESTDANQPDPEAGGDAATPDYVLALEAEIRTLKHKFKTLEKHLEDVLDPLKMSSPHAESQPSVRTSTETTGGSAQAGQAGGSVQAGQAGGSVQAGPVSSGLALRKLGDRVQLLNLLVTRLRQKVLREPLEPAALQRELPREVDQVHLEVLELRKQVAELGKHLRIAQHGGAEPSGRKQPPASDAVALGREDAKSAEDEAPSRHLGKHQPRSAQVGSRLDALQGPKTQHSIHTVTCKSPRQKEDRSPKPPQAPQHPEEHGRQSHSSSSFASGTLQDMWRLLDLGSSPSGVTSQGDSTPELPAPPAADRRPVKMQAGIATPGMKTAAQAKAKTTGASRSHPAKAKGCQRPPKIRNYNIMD
Chain of UniProt Q8N668 (Q8N668 whole entry, looked up): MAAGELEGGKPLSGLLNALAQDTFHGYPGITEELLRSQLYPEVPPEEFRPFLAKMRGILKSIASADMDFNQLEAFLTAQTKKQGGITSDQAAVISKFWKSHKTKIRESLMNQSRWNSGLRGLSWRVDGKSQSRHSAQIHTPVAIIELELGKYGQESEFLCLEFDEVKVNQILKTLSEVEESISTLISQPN
Chain of UniProt O75956 (O75956 whole entry, looked up): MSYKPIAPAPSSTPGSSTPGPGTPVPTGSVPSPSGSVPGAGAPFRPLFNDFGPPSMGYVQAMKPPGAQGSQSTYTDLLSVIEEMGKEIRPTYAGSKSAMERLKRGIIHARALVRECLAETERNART

Target	log2 fold change
CCM2 isoform 2 (UniProt Q9BSQ5)	-0.136
CCDC167 (UniProt Q9P0B6)	0.038
CCND3 (UniProt P30281)	0.069
CEMIP2 (UniProt Q9UHN6)	0.034
CCDC82 (UniProt Q8N4S0)	-0.169
C5orf30 (UniProt Q96GV9)	-0.051
CFAP47 (UniProt Q6ZTR5)	-0.025
CRTC1 isoform 2 (UniProt Q6UUV9)	-0.371
CCDC57 (UniProt Q2TAC2)	-0.002
COMMD3-BMI1 (UniProt R4GMX3)	-0.012
CASP7 isoform 3 (UniProt P55210)	-0.048
COMMD1 (UniProt Q8N668)	-0.018
CLINT1 (UniProt Q14677)	0.058
CNRIP1 (UniProt Q96F85)	0.738 (active)
CREB3L2 (UniProt Q70SY1)	-0.076
CD84 (UniProt Q9UIB8)	0.084
CCDC187, A0A1W2PQX5	-0.048
CA1 (UniProt E5RIF9)	-0.026
CDK2AP2 (UniProt O75956)	-0.062
CLN3 (UniProt Q13286)	0.072
CRTC3 (UniProt Q6UUV7)	0.025

compound: c1cc(OCCN2CCCCC2)cc(-c2n[nH]c3ccc(-c4nnc[nH]4)cc23)c1; assay: as above
Procedure, shortened: as §1

Target	log2 fold change
CCM2 isoform 2 (UniProt Q9BSQ5)	0.069
CCDC167 (UniProt Q9P0B6)	0.009
CCND3 (UniProt P30281)	0.183
CEMIP2 (UniProt Q9UHN6)	-0.078
CCDC82 (UniProt Q8N4S0)	0.046
CNOT4 isoform 9 (UniProt O95628)	0.178
CKS2 (UniProt P33552)	-0.071
CFAP47 (UniProt Q6ZTR5)	-0.008
CCDC57 (UniProt Q2TAC2)	-0.11
C6orf120 (UniProt Q7Z4R8)	-0.141
CEBPZOS (UniProt A8MTT3)	-0.056
CASP7 isoform 3 (UniProt P55210)	0.021
CLASP2 (UniProt O75122)	0.08
COMMD1 (UniProt Q8N668)	-0.065
CS (UniProt F8VU34)	-0.393
CLINT1 (UniProt Q14677)	0.062
CFAP58 (UniProt Q5T655)	0.392
CRLS1 (UniProt Q9UJA2)	-0.051
CLCN5 isoform 2 (UniProt P51795)	-0.114
CDK2AP2 (UniProt O75956)	-0.1
CLN3 (UniProt Q13286)	-0.033
